Bioassay records from PubChem.
hDAT+cocaine: modulates human dopamine transporter uptake under cocaine; B-score at 10 µM; LLC-PK1 hDAT cells, [14C]-dopamine uptake with cocaine IC80; actives deviate in either direction; AID 449768; Q01959; 110,000 compounds, 1.3% hits;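 active = Z score or B-score, a plate-position-corrected score, falls beyond the plate's 99.7% confidence bounds, in either direction; inactive = both scores lie inside the 99.7% bounds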
Target sequence (Q01959 whole entry, looked up): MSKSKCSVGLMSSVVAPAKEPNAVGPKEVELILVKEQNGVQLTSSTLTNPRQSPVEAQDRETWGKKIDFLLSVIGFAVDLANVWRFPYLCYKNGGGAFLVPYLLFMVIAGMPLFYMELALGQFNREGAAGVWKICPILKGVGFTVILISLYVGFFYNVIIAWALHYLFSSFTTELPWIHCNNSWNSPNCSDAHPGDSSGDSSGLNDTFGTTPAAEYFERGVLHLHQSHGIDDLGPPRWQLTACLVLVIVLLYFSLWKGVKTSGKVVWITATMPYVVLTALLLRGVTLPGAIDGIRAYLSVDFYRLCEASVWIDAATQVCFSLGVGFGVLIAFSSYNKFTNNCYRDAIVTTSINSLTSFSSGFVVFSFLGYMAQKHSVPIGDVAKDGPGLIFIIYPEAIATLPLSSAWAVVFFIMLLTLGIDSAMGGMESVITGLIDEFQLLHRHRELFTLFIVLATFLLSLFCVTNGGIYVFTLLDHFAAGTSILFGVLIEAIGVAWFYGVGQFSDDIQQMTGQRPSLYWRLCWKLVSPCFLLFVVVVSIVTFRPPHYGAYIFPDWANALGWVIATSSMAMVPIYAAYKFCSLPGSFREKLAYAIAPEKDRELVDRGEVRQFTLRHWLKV
PostGolgi yeast: growth inhibition of a yeast mutant, post-Golgi transport screen; inhibition, % at 10 µM; AID 739; 98,000 compounds, 0.9% hits; post-Golgi transport phenotypic cell assay;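 also: yeast cells grown in 1536-well plates; yeast grown about 18 h at 30C before absorbance read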
PostGolgi ctrl: growth of the yeast control strain, post-Golgi counter-screen. inhibition, % at 10 µM. 98,000 compounds, 5% hits. efflux-deficient yeast background strain, growth absorbance A615, 16 h
D1 mod: allosteric modulators of human D1 dopamine receptor | P21728 | HEK293 D1, CRE-luciferase, dopamine EC30 potentiation; actives deviate in either direction | B-score at 10 µM | 58,000 compounds, 5.9% hits | AID 641;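 active = luminescence count or its row- and column-corrected plate score outside the 99.7% band of the plate's sample wells, on either side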
Cav3 T inh: inhibitors of human Cav3.2 T-type calcium channel; O95180; Cav3.2-expressing cells, Fluo-4 calcium fluorescence FDSS; stronger effect = lower value; B-score at 10 µM; 100,000 compounds, 4% hits;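 active = single-dose well whose peak fluorescence ratio is a statistical outlier from its plate by either plate-standardised score or position-corrected B-score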
PLAP act: activates human placental alkaline phosphatase. P05187. purified PLAP enzyme, luminescent substrate read-out; stronger effect = higher value. activation fold at 20 µM. 96,000 compounds, 1.2% hits. AID 696; in the data active = activation fold above about 2
Large screens that a line does not name were inactive. Only some compounds are listed: those with a hit (about 12% of all), similar ones and a draw of the others. Rule as the data show it, unless noted: active = inhibition above about 30%; inactive = the rest.

COc1ccc(-c2nnn(CC(=O)NCCc3c[nH]c4ccccc34)n2)cc1OC	none (no result: D1 mod)
CN(CC1CCCO1)S(=O)(=O)c1ccc(C(=O)Nc2nc(-c3ccccn3)cs2)cc1 (stereo not drawn)	hDAT+cocaine 2.7
O=[N+]([O-])c1ccc2c(c1)C(N1CCOCC1)/C(=C/COc1ccc(F)cc1)O2 (stereo not drawn)	Cav3 T inh -7.3 (no result: D1 mod)
CC(C)c1nc(N2CCN(C(=O)c3ccccc3)CC2)c(C#N)c2c1COC(C)(C)C2	Cav3 T inh -6.2
Nc1c(C(=O)Nc2ccc(Cl)cc2)oc2ccccc12	none (no result: Cav3 T inh)
Cc1cc(C)nc(NC(=O)CSc2nc3cc(Cl)ccc3s2)n1	PostGolgi ctrl 36 (no result: D1 mod)
CCCn1c(NCc2cc(C)ccc2O)nc2ccccc21	Cav3 T inh -7.01
Cc1cc(C)c(-c2cc(NC(=O)CSc3n[nH]c(N)n3)n(-c3ccccc3)n2)cc1C	hDAT+cocaine 3.3 (no result: D1 mod, PLAP act)
CCCCCC(=O)Nc1nc2ccccc2[nH]1	none (no result: PostGolgi yeast, PostGolgi ctrl, D1 mod, PLAP act)
Cn1c(=O)c2c(SCc3ccccn3)nc(CC(C)(C)C)nc2n(C)c1=O	PostGolgi ctrl 34.1, Cav3 T inh -5.88 (no result: D1 mod)
COC(=O)C1=C(C)N=c2s/c(=C3\C(=O)Nc4ccccc43)c(=O)n2C1c1ccccc1 (stereo not drawn)	PostGolgi ctrl 39 (no result: hDAT+cocaine, Cav3 T inh, PLAP act)
C=CC[n+]1c(-c2ccc(OCC)cc2)csc1NNC(=O)Nc1ccccc1	none (no result: D1 mod)
O=C(NC12CC3CC(CC(C3)C1)C2)C12CC3CC(C1)CC(n1cnc(Cl)n1)(C3)C2	PostGolgi ctrl 45 (no result: D1 mod)
COC(=O)CNC(=O)CN1C(=O)N(c2cccc(Cl)c2)C(N(O)C(=O)Nc2cccc(Cl)c2)C1(C)C (stereo not drawn)	Cav3 T inh -4.7 (no result: D1 mod)
CCOC(=O)C1=C(C)OC(N)=C(C#N)C1c1c(C)nn(-c2ccccc2)c1Cl (stereo not drawn)	hDAT+cocaine -7.43, Cav3 T inh -9.23
Cc1ccc2c(CC(=O)OCc3csc(C)n3)coc2c1	hDAT+cocaine -7.4 (no result: PLAP act)
Cc1ccc(C(=O)NCc2ccc3c(c2)OCO3)cc1S(=O)(=O)N1CCCCC1	Cav3 T inh -7.4
CCCN1C2CCCC1CC(NC(=O)c1ccc(F)cc1)C2 (stereo not drawn)	D1 mod -2.2
CC1Cc2nc(SCC(=O)Nc3nc4ccccc4s3)n(C)c(=O)c2S1 (stereo not drawn)	none (no result: D1 mod)
CCOC(=O)N1CCN(C(=O)c2ccc3nc(N4CCCCC4)sc3c2)CC1	none (no result: D1 mod)
CCCCNC(=O)C1CCN(c2nc(OC)nc(OC)n2)CC1	none (no result: PostGolgi yeast, PostGolgi ctrl, D1 mod, PLAP act)
O=C(c1ccc2nc(N3CCCCC3)sc2c1)N1CCN(Cc2ccc3c(c2)OCO3)CC1	Cav3 T inh -3.97
CC1CCCCN1Cc1nc2c(c(=O)n(C)c(=O)n2C)n1CCc1ccccc1 (stereo not drawn)	PostGolgi ctrl 38
Cc1cccc2cc(CN(C(=O)c3cnccn3)C3CCCCC3)c(Cl)nc12	PostGolgi ctrl 33 (no result: D1 mod)
CCCn1c(SCC(=O)c2cc(C)c(C)cc2C)n[nH]c1=O	PLAP act 2.2 (no result: D1 mod)
Cc1ccc(Cl)cc1N1CCN(C(=O)c2cc3c(=O)n(C)c4ccccc4c3n2C)CC1	PostGolgi ctrl 45, D1 mod -4
CCOc1ccc(N(C(C)C(=O)N/N=C(\C)c2cccc(NC(=O)c3ccccc3)c2)S(C)(=O)=O)cc1 (stereo not drawn)	Cav3 T inh -10 (no result: D1 mod)
O=C(NCc1ccc2c(c1)OCO2)c1ccc(CN2CCOCC2)cc1	PostGolgi ctrl 33
CC(=O)C1=C(C)NC(SCC(=O)c2ccc(C)cc2)=C(C#N)C1c1ccco1 (stereo not drawn)	Cav3 T inh -5
Cc1ccc2c(CC(=O)Nc3ccc(N4CCN(C)CC4)cc3C)coc2c1	D1 mod -4.7
Cc1nnc(NC(=O)c2sc3ccccc3c2Cl)s1	PostGolgi ctrl 54, D1 mod -6.4
CCOC(=O)c1cc(Br)c(=O)n2ccccc12	none (no result: hDAT+cocaine, D1 mod, Cav3 T inh)
O=C(O)CCCC(=O)Nc1ccc(Br)cc1C(=O)O	none (no result: PLAP act)
CN(CCC#N)CC(=O)Nc1ccc(NC(=O)CN(C)CCC#N)cc1	none (no result: D1 mod)
COCCCNC(=O)CCc1nc2cccnc2n1Cc1ccccc1	none
Cc1nn2c(N3CCN(C4CCCC4)CC3)cc(C(C)(C)C)nc2c1-c1ccccc1	none (no result: D1 mod)
Cc1ccc(-c2ccc(C3C(C#N)=C(N)Oc4n[nH]c(C)c43)o2)cc1 (stereo not drawn)	none (no result: D1 mod)
COc1cccc(Oc2nnnn2-c2ccccc2)c1	none
CS(=O)(=O)N(CC(=O)NC1CCCC1)Cc1ccc(Cl)cc1	none (no result: D1 mod)
Cc1ccc2nsnc2c1S(=O)(=O)N1CCOCC1	none (no result: D1 mod)
CCCC(=O)Nc1ccc2c(c1)nc(CN1CCCCC1)n2C	none
N#CC1=C(N)N(c2ccccc2)C(c2cccc([N+](=O)[O-])c2)C1(C#N)C#N (stereo not drawn)	Cav3 T inh -6.6 (no result: D1 mod)
O=C(NC(C(=O)c1ccccc1)n1ccc(=O)[nH]c1=O)c1ccccc1 (stereo not drawn)	PostGolgi ctrl 30
Nc1nc(CSc2ncccn2)nc(Nc2ccccc2)n1	none (no result: D1 mod)
Cc1cc(C)n(-c2cc(N3CCN(C(=O)c4ccccc4C)CC3)ccc2[N+](=O)[O-])n1	none (no result: PostGolgi yeast, PostGolgi ctrl, D1 mod, PLAP act)
CCCOc1ccc(C(=O)NCc2cccnc2)cc1	PostGolgi ctrl 32
CCCCCCNC(=O)C(C#N)c1nc2ccccc2nc1N1CCCC1 (stereo not drawn)	Cav3 T inh -7.14
CC1(C)CC(=O)C/C(=N/NC(=O)CCCOc2ccc(Cl)cc2Cl)C1	none (no result: D1 mod)
Cc1ccc2[nH]c3c(N4CCOCC4)ncnc3c2c1	none
O=C(O)C(Cc1ccccc1)N1C(=O)/C(=C/c2cccc3ccccc23)SC1=S (stereo not drawn)	hDAT+cocaine -2.7 (no result: D1 mod)
COCc1[nH]nc2c1C(c1cc(OC)c(O)c(OC)c1)C(C#N)=C(N)O2 (stereo not drawn)	none
C=CCSc1nc(C)c2cc(C)cc(C)c2n1	none (no result: D1 mod)
CC(Oc1ccc(Cl)cc1)c1ccnn1S(=O)(=O)c1ccccc1 (stereo not drawn)	Cav3 T inh -6.06 (no result: D1 mod)
COc1ccc(CNC(=O)CN(Cc2ccccc2)C(=O)c2csnn2)cc1	none (no result: D1 mod)
O=S(=O)(NC1CCCCCC1)c1ccc(Br)s1	Cav3 T inh -4.89 (no result: PostGolgi yeast, PostGolgi ctrl, D1 mod, PLAP act)
CCCc1nnc(NC(=O)CCC(=O)N2CCCCCC2)s1	none
Cn1c(-c2ccc(F)cc2)cnc1NCc1cccc(F)c1	none (no result: D1 mod)
CCOc1ccc(N(CC(=O)NC2CCCC2)S(=O)(=O)c2c(C)[nH]c(=O)[nH]c2=O)cc1	none
CCS(=O)(=O)c1ccc2oc(SCC(=O)NC34CC5CC(CC(C5)C3)C4)nc2c1	Cav3 T inh -7.2 (no result: D1 mod)
CCOC(=O)c1snc(C(=O)NC2CCCCC2)c1N	none
Cc1ccc(NC(=S)N2CCC(N(C)CC3CCCO3)CC2)c(C)c1 (stereo not drawn)	none (no result: D1 mod)
CC(C)NC(=O)c1ccc2c(c1)nnn2C	PostGolgi ctrl 44.7
CC(C)(C)OC(=O)N1CCC[C@H]1c1nnc(SCc2c(Cl)cccc2Cl)o1	Cav3 T inh -6.76 (no result: D1 mod)
Cc1ccnc(NC(=O)c2ccc(N3C(=O)CCC3=O)cc2)c1	none (no result: D1 mod)
